In PubChem BioAssay AID651871 (Sanford-Burnham Center for Chemical Genomics, 2012) one finds activity (protection/inhibition) data, which are given here for three molecules.

Values joined by “and” are separate entries in the source; they are usually repeats but may differ in a detail not shown here. Identical values can stand only once.

For this test, the system named is HL-1. Nature of the test: cardiomyocyte survival under oxidative or metabolic stress – cell-based, panel, H9c2 and HL-1, ATP luminescence, set 2, SAR follow-up (AID 651871).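 Also: cells exposed to stressor for 2 h before ATP readout; reference of the scale not given here.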 As to conditions: H9c2/HL-1 cardiomyocytes, 2-deoxyglucose stress, with 2-deoxyglucose.
The mark [1] stands for this setting: run 11, at 79 µM (top of the series).

For the molecule `CCOC(=O)c1cccc(NC(=O)CNC(=O)c2cc(-c3cc(OC)c(OC)c(OC)c3)nc3ccccc23)c1`, the activity (protection/inhibition) under setting [1] came to 66.5%. As for `COc1ccc2nc(-c3cc(OC)c(OC)c(OC)c3)cc(C(=O)NCC(=O)Nc3ccc(C(C)=O)cc3)c2c1`, the activity (protection/inhibition) under setting [1] was found to be 89%. Regarding `COc1ccc2c(c1OC)C(=O)N1c3ccccc3C(=O)N(Cc3cccc(Cl)c3Cl)C21` (centres undefined), the activity (protection/inhibition) is 40% (run 11, at 19.8 µM (top of the series)); 42.6% and -9.56% under setting [1].
